Screening data from PubChem BioAssay.
TGFb inhibitor: inhibitors of TGF-b signaling. AID 588855. Potency, µM (highest dose often 46.1 µM), inactives show top-dose activity, negative = inhibition, most hits filed as inhibitors. 410,000 compounds, 1.2% hits. HepG2 CAGA-GFP TGF-b/SMAD3 reporter, GFP fluorescence, 18 h; TGF-beta stimulated, 500 pg/mL final; further: potency means the concentration at half of the fitted maximal effect; on the % scale 0 is the no-effect control and ±100 the full control effect; nearly all actives have a fitted effect of over 65% in size
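Read-out: total well GFP (ex488/em500-530) summed from mean per-cell fluorescence. Cells: HEPG2 CAGA-GFP, 1% FBS DMEM, 18 h at 37 degrees C with 500 pg/mL final TGF-beta. Unstimulated wells served as the full-inhibition control; stimulated DMSO wells = 0%.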
S2 tox: viability counter-screen for ATXN expression inhibitors; S2 cells (HEK-293 line with an ATXN2-luciferase reporter) viability, CellTiter-Fluor protease fluorescence, 24 h; 400,000 compounds, 0.49% hits; Potency, µM (titrated, usually from 56.7 µM), hits mostly cytotoxic; further: potency means the concentration at half of the fitted maximal effect; nearly all actives have a fitted effect of over 40% in size
CtBP-E1A inh: inhibitors of CtBP/E1A interaction; activity change, % (concentration not given with the values); 340,000 compounds, 0.49% hits; AlphaScreen GST-E1A/His-CtBP binding, 1536-well; active compounds read low; in the data active means activity change below about -65%; inconclusive means mostly about -30% to -63%; further: on the % scale 0 is the no-effect control and ±100 the full control effect
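In 5 uL wells, 23 nL compound meets equimolar GST-E1A and His-CtBP (5X stock 125 nM each) for 2 h, 37 °C. Beads (5X, 50 ug/mL) then 1 h, 37 °C, dark.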
HepG2 tox: counter-screen for TGF-b inhibitors: cytotoxicity in HepG2 cells | AID 588856 | 410,000 compounds, 0.76% hits | HepG2 CAGA-GFP viability, ATP luminescence, 18 h | Potency, µM (titrated, usually from 46.1 µM), inactives show top-dose activity change, negative = cytotoxicity, hits mostly cytotoxic; further: potency means the concentration at half of the fitted maximal effect
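CellTiter-Glo luminescence gave cytotoxicity after 18 hours at 37 degrees C. The cells were HepG2 CAGA-GFP in 1% FBS DMEM, stimulated with 500 pg/mL TGF-beta after compound addition. %Activity was normalised to no-cell wells (complete cell-killing) and DMSO (no toxicity), and curves were fitted and classified.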
Six1-Eya2 blk: inhibitors of human Six1/Eya2 interaction | activity change, % (no concentration beside the values) | Q15475+O00167 | 360,000 compounds, 0.56% hits | AlphaScreen GST-Six1/His-Eya2 binding, biochemical; active compounds read low; in the data active means activity change below about -65%; inconclusive means mostly about -30% to -63%; further: on the % scale 0 is the no-effect control and ±100 the full control effect
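Homogeneous AlphaScreen proximity assay pairing GST-Six1 with His-tagged Eya2 (added as 5X mix: 250 nM and 500 nM) in 50 mM Tris pH 8.0, 300 mM NaCl, 1 mM TCEP. Glutathione donor and nickel acceptor beads; 1 h, 37 °C, dark.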
ATXN2 expr inh: inhibitors of ATXN2 expression | HEK-293 ATXN2-luciferase reporter, luminescence, 24 h | 360,000 compounds, 0.72% hits | Potency, µM (titrated, usually from 57 µM), without a hit: top-dose activity change, negative = inhibition, actives largely listed as inhibitors | AID 1745845; further: potency means the concentration at half of the fitted maximal effect; on the % scale 0 is the no-effect control and ±100 the full control effect; nearly all actives have a fitted effect of over 55% in size
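qHTS (up to 57 uM final) was run with 24 h compound exposure of reporter cells at 37 °C. Each well was multiplexed: SteadyGlo luminescence measured ATXN2-luciferase expression after a fluorogenic Gly-Phe-AFC viability readout (25 uM final).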
Starred values were filed as active, the others as inactive; ! = not confirmed by another sample. The list is not random: actives were taken first. Their share in the collection is about 2.8%. Unless noted, the call rests on the fitted dose curve; in most records, active means well fitted curve in the direction sought with a large enough effect; inconclusive means small, poorly fitted or top-dose-only effect, or another doubt; inactive means no such curve, though single readings can be large; an effect the other way counts as inactive or inconclusive.

For CC1(Cc2ccc(F)cc2)C(=O)Nc2ccc(-c3cccnc3)cc21 (configuration not stated) the results were TGFb inhibitor -6%, S2 tox inactive, CtBP-E1A inh 0, HepG2 tox -46%, Six1-Eya2 blk -2 and ATXN2 expr inh 14%.
CCCCCCCCCCCCCCCC[N+](C)(C)Cc1ccccc1 was read as S2 tox 35µM* and ATXN2 expr inh 32µM*.
For O=C(NCCc1ccc(Cl)cc1)c1ccc(Cn2c(=O)c3cccn3c3cccnc32)cc1 the results were TGFb inhibitor 11µM* and HepG2 tox -60%.
For CCOc1ccccc1NC(=O)c1nc(S(=O)(=O)Cc2cccc(C)c2)ncc1Cl the results were TGFb inhibitor inconclusive, S2 tox 32µM*!, CtBP-E1A inh 2, HepG2 tox -21%, Six1-Eya2 blk 8 and ATXN2 expr inh -12%.
`COc1ccc(C2=NN(C(=O)COc3ncnc4ccccc34)C(c3ccco3)C2)cc1` (configuration not stated) gave TGFb inhibitor -13%, S2 tox inactive, CtBP-E1A inh -2, HepG2 tox -7%, Six1-Eya2 blk -5 and ATXN2 expr inh 7%.
For CCN1CCS/C1=C/C=C/C1=[N+](CC)CCS1 the results were TGFb inhibitor -3%, S2 tox inactive, CtBP-E1A inh 6, HepG2 tox -12%, Six1-Eya2 blk 0 and ATXN2 expr inh inconclusive.
`COc1ccc(CN2CCCC(n3cc(C(=O)N4CCCCC4)nn3)C2)c(OC)c1` (configuration not stated) gave S2 tox inactive.
CCC(C)[C@@H](NC(=O)OC(C)(C)C)c1nnc(S(=O)(=O)Cc2cccc(C)c2)o1 (some centres not stated) was read as TGFb inhibitor 8.9µM*, CtBP-E1A inh 7, HepG2 tox -101%, Six1-Eya2 blk 6 and ATXN2 expr inh inconclusive.
`Cc1cc(F)cc(-c2cc(C(=O)NCc3cccc(Cl)c3)[nH]n2)c1` gave TGFb inhibitor 32%, S2 tox inactive, CtBP-E1A inh 4, HepG2 tox -14%, Six1-Eya2 blk 2 and ATXN2 expr inh -5%.
O=C(CNCc1ccccn1)Nc1ccc([N+](=O)[O-])cc1C(=O)Nc1ccccc1F was read as TGFb inhibitor inconclusive, S2 tox inactive, CtBP-E1A inh -89*, HepG2 tox -13%, Six1-Eya2 blk -93* and ATXN2 expr inh -23%.
Screening O=C(Nc1ccc(Br)cc1)c1cccc(-n2cnnn2)c1 returned TGFb inhibitor -16%, S2 tox inactive, CtBP-E1A inh 0, HepG2 tox -14%, Six1-Eya2 blk -4 and ATXN2 expr inh -3%.
O=S(=O)(Nc1cc(Cl)ccc1-n1cncn1)c1ccccc1Cl was read as TGFb inhibitor -2%, S2 tox inactive, CtBP-E1A inh -3, HepG2 tox -14%, Six1-Eya2 blk 4 and ATXN2 expr inh 5%.
`Cc1ncc2c(c1CNC(=O)c1cncs1)CCN(C(=O)c1ccc(C(C)(C)C)cc1)C2` gave S2 tox inactive.
For CCOC(=O)c1cc(-c2ccc(C)cc2)n(CCC(=O)Nc2ccc(OC)c(OC)c2)c1C the results were TGFb inhibitor -72%, S2 tox inconclusive, HepG2 tox -2% and ATXN2 expr inh inconclusive.
CCc1cccc(C)c1NC(=S)NCCc1c(C)[nH]c2ccc(C)cc12 was read as TGFb inhibitor 13µM*, S2 tox inactive, CtBP-E1A inh -21, HepG2 tox 11µM*, Six1-Eya2 blk inconclusive and ATXN2 expr inh inconclusive.
`CC(C)C[C@H](NC(=O)c1[nH]cnc1C(=O)N[C@@H](C)C(=O)OC(C)(C)C)C(=O)OC(C)(C)C` gave TGFb inhibitor inconclusive, CtBP-E1A inh -3, HepG2 tox 11µM*, Six1-Eya2 blk -4 and ATXN2 expr inh -70%.
Screening O=C(N/N=C/c1sc(=O)[nH]c1-[n+]1ccc2ccccc2c1)c1ccccc1[O-] returned TGFb inhibitor 24%, S2 tox inactive, CtBP-E1A inh -75*, HepG2 tox -11%, Six1-Eya2 blk inconclusive and ATXN2 expr inh 15%.
